PubChem BioAssay (NCATS)
Inconclusive results are not listed. A call without a number means that no potency is given here. Activity calls are given as the source filed them. Calls come from the whole dose curve; as a rule, active = well fitted curve in the direction sought with a large enough effect; inconclusive = small, poorly fitted or top-dose-only effect, or another doubt; inactive = no such curve, though single readings can be large; an effect the other way counts as inactive or inconclusive.

Tests used:
[1] = qHTS of Nrf2 Activators: LOPAC Validation (AID 624149)
Procedure, shortened: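 Luciferase signal from ARE activation, read with Steady-Glo after 30 min at room temperature. Compounds were pin-transferred onto AREc32_Fluc cells (1000/well, OPTI-MEM/5% FBS, seeded overnight) and left 24 hr at 37 deg C.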

[2] = HTS Assay for Allosteric Antagonists of the Human D2 Dopamine Receptor: Hit Validation in HTRF (AID 624455);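 note: stable D1 dopamine receptor cell line scored for blocking the D1 response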
Procedure, shortened: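 Inhibition of the D1-mediated response was measured by HTRF. Cells used were a line stably expressing the D1 dopamine receptor.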

Compound | outcome [1] | Potency [2]
CCOC(=O)C1=C(C)NC(C)=C(C(=O)OCC)C1c1c(F)c(F)c(F)c(F)c1F | inactive | inactive
CN(C)CCC(c1ccc(Cl)cc1)c1ccccn1 (stereo unspecified) | inactive | inactive
COc1ccc2c(c1)CCC1C2CC[C@@]2(C)C1CC[C@@H]2NCCCCCCN1C(=O)CCC1=O (stereo partly specified) | inactive | inactive
CN(C)c1ccc(/C=C2\C(=O)Nc3ccccc32)cc1 | inactive | inactive
CCCCCCCCCCCCCCCCCC(=O)NCC(COP(=O)([O-])OCC[N+](C)(C)C)OCC (stereo unspecified) | inactive | inactive
Fc1ccc(C(OCCCc2cnc[nH]2)c2ccc(F)cc2)cc1 | inactive | inactive
CC(C)NC[C@@H](O)c1ccc(O)c(O)c1 | inactive | inactive
CN(C)c1nc2c(Br)c(Br)c(Br)c(Br)c2[nH]1 | inactive | inactive
CO/N=C(\C(=O)N[C@@H]1C(=O)N2C(C(=O)O)=C(COC(C)=O)CS[C@H]12)c1csc(N)n1 | inactive | inactive
CC(COc1ccc(/C=C/c2ccccc2)cc1)[N+](C)(C)C (stereo unspecified) | inactive | inactive
CNCC[C@H](Oc1ccc(C(F)(F)F)cc1)c1ccccc1 | inactive | inactive
C=CC(N)CCC(=O)O (stereo unspecified) | inactive | inactive
O=[N+]([O-])c1ccc2c(c1)S(=O)(=O)C=C2 | – | inactive
COc1ccccc1CNCCCCCCNCCCCCCCCNCCCCCCNCc1ccccc1OC | inactive | inactive
Nc1nc(Cl)nc2c1ncn2[C@@H]1O[C@H](CO)[C@@H](O)[C@H]1O | inactive | inactive
COc1cccc(C(=O)NCCN2CCN(c3ccc(Cl)cc3)CC2)c1 | inactive | inactive
